From PubChem
Only some compounds are listed: those with a hit (about 2.8% of all), similar ones and a draw of the others.
IP6K1 inhibitor: Primary qHTS assay for small molecule inhibitors of Inositol hexaphosphate kinase 1 (IP6K1); activity change, % (series mostly up to about 58 µM); IP6K1 kinase, ADP-Glo luminescence, 2 h; active compounds read low; 140,000 tested, 0.81% active; in the data active = activity change below about -25%; note: % is set by controls: 0 for no effect and ±100 for the full control effect
Target sequence (Q92551 whole entry, looked up): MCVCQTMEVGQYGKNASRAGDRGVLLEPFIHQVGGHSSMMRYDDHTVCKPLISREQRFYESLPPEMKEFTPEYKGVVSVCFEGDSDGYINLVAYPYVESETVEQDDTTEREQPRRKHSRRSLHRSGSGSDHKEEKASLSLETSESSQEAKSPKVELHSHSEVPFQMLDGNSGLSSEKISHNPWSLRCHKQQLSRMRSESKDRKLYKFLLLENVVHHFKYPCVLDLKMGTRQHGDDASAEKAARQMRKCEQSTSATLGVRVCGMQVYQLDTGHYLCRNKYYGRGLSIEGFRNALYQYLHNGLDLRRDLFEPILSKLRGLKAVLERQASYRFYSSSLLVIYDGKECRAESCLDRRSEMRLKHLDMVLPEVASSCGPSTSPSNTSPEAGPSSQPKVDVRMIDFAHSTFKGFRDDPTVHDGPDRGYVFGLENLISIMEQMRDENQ
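ADP-Glo luminescence measures ADP made by human IP6K1 during a 2 h RT reaction with ATP/IP6 (mix at 1.3 mM/130 uM); top library doses 57.5 and 19.1 uM final.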
KDM5B inhibitor: Primary screen for KDM5B Histone Demethylases FDH-coupled qHTS; Potency, µM (doses to about 57.7 µM), hits mostly inhibitors; Lysine-specific demethylase 5B (Homo sapiens), Q9UGL1; KDM5B demethylase, FDH-coupled NADH fluorescence (FDH is formaldehyde dehydrogenase); 220,000 tested, 2.6% active; active = well fitted inhibition curve with a large enough effect; inconclusive = small, poorly fitted or top-dose-only effect; inactive = no such curve, though single readings can be large or run the other way; note: potency is the fitted concentration of half-maximal effect; 0% is about no effect; nearly all actives have a fitted effect of over 70% in size
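KDM5BΔAP (200 nM final) in 50 mM HEPES pH 7.5, 0.01% Tween-20 was preincubated 10 min at RT with compound over a concentration range. Substrate mix (H3K4me3 12.5 µM, α-KG 25 µM, Fe²⁺, ascorbate, NAD⁺, FDH) was added, and NADH fluorescence change over 30 min gave dose-response curves.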
* hit, by the source's call; i = inactive; ? = inconclusive; · = no result shown.

SMILES	IP6K1 inhibitor	KDM5B inhibitor
COCCCn1c(C)cc(C(=O)COc2cccc3c2OC(C)(C)C3)c1C	·	i
CN1CCOc2c(C(=O)NCc3cnn(C)c3)cc(-c3ccccc3)cc21	-14.9	39.8µM*
O=C(COc1ccc(Cl)cc1)NCCc1csc(-c2ccncc2)n1	·	i
O=C(NCCc1ccccn1)c1ccc(-c2nnc3ccc(NC(=O)C4CCC4)cn23)cc1	-9.0	?
O=C(NCc1nnc2ccc(-c3ccccc3)nn12)c1ccccn1	34.1	28.2µM*
COc1ccc(C(=O)NC2CCN(c3cc(-c4ccc(OC)cc4)[nH]n3)C2)cc1 (stereo unspecified)	9.3	?
CN[C@@H](CC(C)C)c1nc(-c2cccnn2)no1	-8.6	i
COc1ccc(C(c2c(C)n(C)n(-c3ccccc3)c2=O)c2c(C)n(C)n(-c3ccccc3)c2=O)cc1O	44.5	i
O=C(c1cc(-c2ccc(F)cc2)nc2ccccc12)N1CCC(c2nc(C3CCOCC3)no2)C1 (stereo unspecified)	3.9	28.2µM*
CC(=O)Nc1cccc(-c2cc(-c3c(C)noc3C)c3cncn3c2)c1	-5.4	39.8µM*
COc1ccccc1/C=C/CN1CC[C@@H](c2ccc3c(c2)OCO3)[C@H](O)C1	12.5	i
COc1ccc2c(c1)CN(Cc1ccccc1)C(=O)CCN2C[C@@H](O)COCc1ccccc1	14.9	·
CCc1nc2nccc(-c3ccc(Br)s3)n2n1	-12.8	i
c1ccc(-c2sc(-c3ccccc3)c(-c3ccccc3)c2-c2ccccc2)cc1	·	i
COc1cc(-c2ccnc3nc(CC(C)C)nn23)cc(OC)c1OC	-2.9	17.8µM*
Cc1cccc(CN2CCCC3(CCN(C(=O)c4ccc(=O)[nH]c4)C3)C2=O)c1 (stereo unspecified)	-2.2	12.6µM*
c1coc(-c2cc(CSc3ccc4c(c3)OCCCO4)no2)c1	·	i
CN(C)C(=O)c1nc(-c2ccccc2)c2ccccn12	21.2	i
CCCNc1c(NC(=O)Nc2ccc(OC)cc2)c(=O)oc2ccccc12	·	i
Cc1ccc(CN(C)C(=O)c2ccc3ncsc3c2)o1	·	i
CC(=O)N1CCN(c2cc(-c3noc([C@@H]4CCCN4Cc4ccc(CO)o4)n3)ccn2)CC1	12.0	28.2µM*
Cc1ccc(-c2cccc(CN3CCCC(NC(=O)C4CC4)C3)c2)cc1Cl (stereo unspecified)	-13.9	·
O=C(NC1CCCCC1)C1CCCN(Cc2cccc(-c3cccs3)c2)C1 (stereo unspecified)	0.1	·
O=C(O)c1ccc(=O)oc1	·	i
O=C1CN(C(=O)c2cccc(C(F)(F)F)c2)CC(O)CN1CCCc1ccccc1 (stereo unspecified)	-4.9	·
SMILES	IP6K1 inhibitor	KDM5B inhibitor
CC(C)C(=O)N1CCCCCCNC(=O)[C@@H]2C[C@@H](C(=O)N3CCN(c4ccccn4)CC3)C[C@@H]21	1.7	25.1µM*
Cn1cc(-c2ccc3c(n2)CN(Cc2ccc(F)cc2)C(=O)CO3)cn1	-0.3	i
C=C(C)Cn1c(NCCO)nc2c1c(=O)[nH]c(=O)n2C	·	i
COc1cccc(CN2CCc3nc(C(=O)N4CCOCC4)oc3CC2)c1	6.8	i
COc1ccccc1-c1cc(-c2cccnc2)nc2c(C)noc12	-18.3	?
c1coc(-c2ccnc3ncnn23)c1	8.9	28.2µM*
Cc1cn2c(=O)cc(CN3CC[C@@](C)(O)[C@@H](O)C3)nc2s1	-9.1	31.6µM*
O=[S+]1([O-])NC2(CCN(CC3CCOCC3)CC2)COc2ccccc21	-1.6	79.4µM*
COc1cccc(NC(=O)C(Sc2nnc(-c3ccco3)n2C)c2ccccc2)c1 (stereo unspecified)	·	i
O=C(c1cn(-c2ccccc2)nn1)N1CCOC(c2ccc(F)cc2)C1 (stereo unspecified)	0.4	?
O=C(CCC[C@H]1NC[C@@H]2CC1CN(Cc1ccccc1)C2)NCCCc1ccccc1	11.9	7.08µM*
COc1ccc(-c2cc3nc4c(c(=O)n3[nH]2)CN(C(=O)CCCc2c[nH]c3ccccc23)CC4)cc1	20.8	?
COc1ccc(F)cc1-c1ccc(CN2CCCCC2C(=O)NCCCc2ccccc2)cc1 (stereo unspecified)	24.2	·
CN(C)c1cccc(-c2nc(C3CC(=O)N(c4ccc(F)cc4)C3)no2)c1 (stereo unspecified)	-8.4	35.5µM*
COc1ccccc1Nc1nc2nccc(-c3ccncc3)c2c(=O)[nH]1	·	i
Cc1cccc(N2CCN(C(=O)c3noc(-c4ccc[nH]c4=O)n3)CC2)c1	9.8	28.2µM*
Cc1ccc(S(C)(=O)=O)cc1C(=O)NC(C)C1CC1 (stereo unspecified)	·	i
O=C(NCc1cccc(Cl)c1)c1ccc2nnc(CC3CC3)n2c1	-3.3	·
COc1ccc(-c2ccc(-c3nc(CC(C)C)no3)cn2)c2cccnc12	-3.9	28.2µM*
Cc1oc(C(O)c2ccccc2F)nc1C(=O)Nc1ccc(C(N)=O)cc1 (stereo unspecified)	-5.0	i
COc1ccc(CN2Cc3[nH]cnc3C[C@H]2c2nc(-c3ccc(C)cc3)no2)cc1	0.7	?
COc1ccc(CN2CCCn3nc(C)c(-c4ccccc4Oc4ccccc4)c32)cc1O	3.8	?
O=C(NCc1nnc2cc(-c3nc(C4CC4)no3)ccn12)c1ccoc1	-0.5	31.6µM*
O=C(O)C1C(c2ccccc2)C(C(=O)Oc2cccc3ccccc23)C1c1ccccc1 (stereo unspecified)	·	i
CCCCCCCCc1ccc(/C(C=[N+](C)C)=C/N(C)C)cc1	·	i
SMILES	IP6K1 inhibitor	KDM5B inhibitor
Cc1cnc(C(=O)N2CCCC(c3nc(C4CCOCC4)no3)C2)cn1 (stereo unspecified)	6.2	31.6µM*
COc1cccc(C(=O)NCc2cc(=O)n3nc(-c4cccc(C)c4)sc3n2)c1	·	i
COc1ccc(N2CC(c3noc(-c4cc(OC)cc(OC)c4)n3)CC2=O)cc1 (stereo unspecified)	15.5	?
COc1ccnc(-c2nnc3ccc(N4C[C@@H](C)O[C@@H](C)C4)nn23)c1	-12.7	i
CN(C)CC(=O)Nc1ccc(OC2CCN(C)CC2)nc1	4.1	i
Cc1ccc([S+](=O)([O-])N2CCN(CCCn3nc4n(c3=O)CCCC4)CC2)cc1	0.4	·
Fc1ccc(CN2CCNc3cnc(-c4ccccc4)cc3C2)cc1F	-7.6	35.5µM*
COCCN(C)C(=O)C1(C)CN(Cc2ccccc2)Cc2ccc(NCC(C)C)nc21 (stereo unspecified)	28.4	31.6µM*
CN1CC(=O)N(C2CCNC2)Cc2c(NCC3CC3)ncnc21 (stereo unspecified)	-2.3	89.1µM*
C#CCNC(=O)C[C@@H]1CCN(C(=O)Nc2cccc(C(=O)OCC)c2)C[C@@H]1CC	-0.5	15.8µM*
COc1ccc2c3c1CN(C(C)=O)CC3=CC(C)(C)CO2	5.4	·
O=C(Cc1cccs1)NCc1nnc2ccc(-c3ccccc3)nn12	31.9	i
O=C(Nc1ccc(Cl)nc1)c1cc2cccnn2n1	8.3	35.5µM*
